Common to all, as to assay: DAPPL (digital affinity profiling via proximity ligation, sequencing); 10 mM Tris-HCl pH 7.5, 50 mM NaCl, 1 mM DTT, 4% glycerol, room temperature, 30 min; GST-TFs on glutathione beads, 16-mer random dsDNA library, 0.1% formaldehyde crosslink after washing; high values mean tight binding
Settings in all cases: protein: recombinant; tags: N-terminal GST; dsDNA, one strand shown

One experiment addresses T1, FLI1 (Homo sapiens, UniProt Q01543 1-452).
T1 sequence: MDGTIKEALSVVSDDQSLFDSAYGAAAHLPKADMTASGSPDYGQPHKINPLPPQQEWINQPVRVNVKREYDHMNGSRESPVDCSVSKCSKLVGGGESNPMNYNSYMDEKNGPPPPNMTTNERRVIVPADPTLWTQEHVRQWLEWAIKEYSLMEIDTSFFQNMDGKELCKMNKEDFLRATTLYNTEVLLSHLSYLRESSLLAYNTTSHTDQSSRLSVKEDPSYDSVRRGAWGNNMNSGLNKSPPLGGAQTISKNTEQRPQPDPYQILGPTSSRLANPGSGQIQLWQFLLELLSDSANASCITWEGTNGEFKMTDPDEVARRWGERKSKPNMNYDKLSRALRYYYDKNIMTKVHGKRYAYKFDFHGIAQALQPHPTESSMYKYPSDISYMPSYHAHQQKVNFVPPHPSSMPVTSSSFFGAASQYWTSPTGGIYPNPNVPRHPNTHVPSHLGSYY
The method in brief: (§1)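 A tag-only sample was pooled with DNA-barcoded human transcription factors that had been expressed in yeast as GST fusions and captured on glutathione beads. The pools were incubated for 30 min at room temperature with 200 nmole of a random double-stranded 16-mer DNA library in Tris/NaCl/DTT/glycerol buffer, then washed, crosslinked with 0.1% formaldehyde, proximity-ligated (BsaI/T4 ligase, 1 h, 37 °C), PCR-amplified and sequenced on an Illumina NextSeq500. Binding signal is each hexamer's read frequency for a factor divided by its frequency for the tag-only sample.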

In a further experiment the target is T2, ELK1 (Homo sapiens, UniProt P19419 1-428).
T2 sequence: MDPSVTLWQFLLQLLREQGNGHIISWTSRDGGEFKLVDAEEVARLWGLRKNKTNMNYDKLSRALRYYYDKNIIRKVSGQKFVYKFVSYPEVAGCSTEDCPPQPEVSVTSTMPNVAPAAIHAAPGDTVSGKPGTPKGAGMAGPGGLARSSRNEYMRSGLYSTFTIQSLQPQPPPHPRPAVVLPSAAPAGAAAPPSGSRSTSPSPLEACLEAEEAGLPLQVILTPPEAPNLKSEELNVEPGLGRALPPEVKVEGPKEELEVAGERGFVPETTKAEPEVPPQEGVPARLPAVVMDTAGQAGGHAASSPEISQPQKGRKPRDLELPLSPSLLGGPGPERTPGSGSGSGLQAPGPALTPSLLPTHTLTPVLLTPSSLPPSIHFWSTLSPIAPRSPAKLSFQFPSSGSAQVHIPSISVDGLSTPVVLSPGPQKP
The method in brief:
as §1

The target of another experiment is T3, GABPA (Homo sapiens, UniProt Q06546 1-454).
T3 sequence: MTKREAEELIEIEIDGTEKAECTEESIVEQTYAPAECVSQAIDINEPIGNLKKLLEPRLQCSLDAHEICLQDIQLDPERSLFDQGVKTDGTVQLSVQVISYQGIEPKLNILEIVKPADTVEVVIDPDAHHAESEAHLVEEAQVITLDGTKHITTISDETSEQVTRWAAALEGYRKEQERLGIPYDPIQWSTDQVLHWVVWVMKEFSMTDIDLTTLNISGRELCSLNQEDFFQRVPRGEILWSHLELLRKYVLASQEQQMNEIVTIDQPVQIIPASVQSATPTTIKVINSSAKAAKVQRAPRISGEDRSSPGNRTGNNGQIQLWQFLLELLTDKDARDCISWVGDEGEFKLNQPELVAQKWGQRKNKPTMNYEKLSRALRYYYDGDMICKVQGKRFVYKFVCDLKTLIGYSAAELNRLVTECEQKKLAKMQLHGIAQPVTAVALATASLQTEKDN
The method in brief:
as §1

The next experiment has as its target T4, ERG (Homo sapiens, UniProt P11308 1-479).
T4 sequence: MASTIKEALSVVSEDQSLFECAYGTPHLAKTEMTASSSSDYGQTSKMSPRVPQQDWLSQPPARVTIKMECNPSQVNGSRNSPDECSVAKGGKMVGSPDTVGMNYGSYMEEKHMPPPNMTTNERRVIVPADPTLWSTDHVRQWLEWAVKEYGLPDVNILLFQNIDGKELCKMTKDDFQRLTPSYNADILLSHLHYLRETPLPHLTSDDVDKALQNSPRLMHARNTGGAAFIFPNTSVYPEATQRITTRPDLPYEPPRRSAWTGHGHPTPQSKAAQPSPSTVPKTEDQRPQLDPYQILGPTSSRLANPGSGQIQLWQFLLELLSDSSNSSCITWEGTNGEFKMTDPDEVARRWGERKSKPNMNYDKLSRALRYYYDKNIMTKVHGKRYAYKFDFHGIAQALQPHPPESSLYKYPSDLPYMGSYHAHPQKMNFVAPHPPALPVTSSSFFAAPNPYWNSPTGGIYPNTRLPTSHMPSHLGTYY
The method in brief:
as §1

In the next experiment the target is ELF1 (Homo sapiens, UniProt P32519 1-619). The method in brief: as §1
A further experiment concerns the target T5, EHF (Homo sapiens, UniProt Q9NZC4 1-300).
T5 sequence: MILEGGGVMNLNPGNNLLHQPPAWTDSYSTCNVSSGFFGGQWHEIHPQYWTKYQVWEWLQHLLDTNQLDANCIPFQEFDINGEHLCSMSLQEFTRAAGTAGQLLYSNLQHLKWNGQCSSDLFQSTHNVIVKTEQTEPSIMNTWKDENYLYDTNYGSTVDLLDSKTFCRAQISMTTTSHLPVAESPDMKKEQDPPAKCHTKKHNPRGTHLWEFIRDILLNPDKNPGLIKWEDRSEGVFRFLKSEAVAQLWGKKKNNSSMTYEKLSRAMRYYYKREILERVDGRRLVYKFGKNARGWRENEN
The method in brief: as §1

The target of a further experiment is SPI1 (Homo sapiens, UniProt P17947 1-270). The method in brief: as §1
The next experiment deals with SPIB (Homo sapiens, UniProt Q01892 1-262). The method in brief: as §1
Another experiment addresses T6, ELK3 (Homo sapiens, UniProt P41970 1-407).
T6 sequence: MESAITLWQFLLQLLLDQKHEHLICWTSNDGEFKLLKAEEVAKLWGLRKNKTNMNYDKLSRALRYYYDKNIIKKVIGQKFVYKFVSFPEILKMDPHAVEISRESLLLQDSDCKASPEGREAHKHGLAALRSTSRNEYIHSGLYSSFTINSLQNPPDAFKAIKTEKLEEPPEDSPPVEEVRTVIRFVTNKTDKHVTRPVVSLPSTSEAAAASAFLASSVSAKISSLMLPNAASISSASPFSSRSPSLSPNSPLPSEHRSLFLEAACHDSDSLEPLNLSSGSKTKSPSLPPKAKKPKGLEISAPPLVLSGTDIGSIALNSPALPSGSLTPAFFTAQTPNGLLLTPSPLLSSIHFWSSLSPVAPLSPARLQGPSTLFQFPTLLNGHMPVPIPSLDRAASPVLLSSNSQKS
The method in brief: as §1

Sequence of ELF1 (P32519 whole entry): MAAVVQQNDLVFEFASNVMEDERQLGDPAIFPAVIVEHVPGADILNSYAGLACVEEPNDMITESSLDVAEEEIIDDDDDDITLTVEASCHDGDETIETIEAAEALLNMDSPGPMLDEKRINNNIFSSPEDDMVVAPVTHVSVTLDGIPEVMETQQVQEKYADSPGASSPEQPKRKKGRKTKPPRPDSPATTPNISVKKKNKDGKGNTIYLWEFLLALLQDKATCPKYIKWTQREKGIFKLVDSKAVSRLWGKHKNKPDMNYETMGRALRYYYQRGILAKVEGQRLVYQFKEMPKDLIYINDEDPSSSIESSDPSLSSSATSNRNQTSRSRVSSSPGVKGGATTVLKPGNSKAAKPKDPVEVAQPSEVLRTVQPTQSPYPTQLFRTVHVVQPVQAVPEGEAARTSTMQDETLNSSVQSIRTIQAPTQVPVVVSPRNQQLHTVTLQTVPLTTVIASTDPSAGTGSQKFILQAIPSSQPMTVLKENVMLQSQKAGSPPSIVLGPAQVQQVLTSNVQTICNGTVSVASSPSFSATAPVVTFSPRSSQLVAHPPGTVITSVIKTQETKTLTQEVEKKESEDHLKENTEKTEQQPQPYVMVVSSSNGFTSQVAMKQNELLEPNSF
Sequence of SPIB (Q01892 whole entry): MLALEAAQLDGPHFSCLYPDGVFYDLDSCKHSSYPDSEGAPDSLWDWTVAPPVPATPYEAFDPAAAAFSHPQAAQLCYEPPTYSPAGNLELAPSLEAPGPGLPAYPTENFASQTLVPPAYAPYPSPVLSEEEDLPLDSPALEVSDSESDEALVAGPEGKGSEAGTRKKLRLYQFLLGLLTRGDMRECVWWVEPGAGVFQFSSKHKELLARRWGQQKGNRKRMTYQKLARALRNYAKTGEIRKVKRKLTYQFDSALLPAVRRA

CCGCAA: the binding signal with FLI1 is 1.27 fold enrichment (6-mer frequency, TF over GST control); in the experiment with ELK1, 1.3 fold enrichment (6-mer frequency, TF over GST control); with GABPA it was 1.36 fold enrichment (6-mer frequency, TF over GST control); in the experiment with ERG, 1.28 fold enrichment (6-mer frequency, TF over GST control); in the experiment with ELF1, 1.31 fold enrichment (6-mer frequency, TF over GST control); with EHF, 1.34 fold enrichment (6-mer frequency, TF over GST control). The binding signal with SPI1 was 1.45 fold enrichment (6-mer frequency, TF over GST control); with SPIB, 1.28 fold enrichment (6-mer frequency, TF over GST control); with ELK3, 1.34 fold enrichment (6-mer frequency, TF over GST control).
With CTTTCG, the binding signal with FLI1 was 1.1 fold enrichment (6-mer frequency, TF over GST control); with ELK1 it was 1.21 fold enrichment (6-mer frequency, TF over GST control); in the experiment with GABPA, 1.26 fold enrichment (6-mer frequency, TF over GST control); with ERG, 1.15 fold enrichment (6-mer frequency, TF over GST control); with ELF1, 1.3 fold enrichment (6-mer frequency, TF over GST control); with EHF, 1.3 fold enrichment (6-mer frequency, TF over GST control). Besides, the binding signal is 1.23 fold enrichment (6-mer frequency, TF over GST control) with SPI1; 1.39 fold enrichment (6-mer frequency, TF over GST control) with SPIB; 1.27 fold enrichment (6-mer frequency, TF over GST control) with ELK3.
Consider ATACTC, for which the binding signal is 1.29 fold enrichment (6-mer frequency, TF over GST control) in the experiment with FLI1; 1.32 fold enrichment (6-mer frequency, TF over GST control) with ELK1; 1.48 fold enrichment (6-mer frequency, TF over GST control) in the experiment with GABPA; 1.3 fold enrichment (6-mer frequency, TF over GST control) in the experiment with ERG; 1.38 fold enrichment (6-mer frequency, TF over GST control) in the experiment with ELF1; 1.33 fold enrichment (6-mer frequency, TF over GST control) in the experiment with EHF. For the same sequence, the binding signal with SPI1 was 1.26 fold enrichment (6-mer frequency, TF over GST control); in the experiment with SPIB it was 1.32 fold enrichment (6-mer frequency, TF over GST control); with ELK3, 1.3 fold enrichment (6-mer frequency, TF over GST control).
For the sequence CCAACG, the binding signal with FLI1 is 1.12 fold enrichment (6-mer frequency, TF over GST control); with ELK1, 1.15 fold enrichment (6-mer frequency, TF over GST control); with GABPA, 1.09 fold enrichment (6-mer frequency, TF over GST control); in the experiment with ERG, 1.17 fold enrichment (6-mer frequency, TF over GST control); in the experiment with ELF1 it was 1.2 fold enrichment (6-mer frequency, TF over GST control); in the experiment with EHF, 1.11 fold enrichment (6-mer frequency, TF over GST control). Besides, the binding signal in the experiment with SPI1 was 1.15 fold enrichment (6-mer frequency, TF over GST control); in the experiment with SPIB, 1.07 fold enrichment (6-mer frequency, TF over GST control); in the experiment with ELK3, 1 fold enrichment (6-mer frequency, TF over GST control).
In the case of TATGCA, the binding signal with FLI1 was 1.24 fold enrichment (6-mer frequency, TF over GST control); in the experiment with ELK1, 1.24 fold enrichment (6-mer frequency, TF over GST control); in the experiment with GABPA it was 1.24 fold enrichment (6-mer frequency, TF over GST control); with ERG it was 1.26 fold enrichment (6-mer frequency, TF over GST control); with ELF1 it was 1.18 fold enrichment (6-mer frequency, TF over GST control); with EHF, 1.12 fold enrichment (6-mer frequency, TF over GST control). The binding signal with SPI1 was 1.34 fold enrichment (6-mer frequency, TF over GST control); with SPIB it was 1.25 fold enrichment (6-mer frequency, TF over GST control); in the experiment with ELK3, 1.15 fold enrichment (6-mer frequency, TF over GST control).
Take TATAGC: the binding signal is 1.2 fold enrichment (6-mer frequency, TF over GST control) in the experiment with FLI1; 1.22 fold enrichment (6-mer frequency, TF over GST control) in the experiment with ELK1; 1.26 fold enrichment (6-mer frequency, TF over GST control) with GABPA; 1.2 fold enrichment (6-mer frequency, TF over GST control) with ERG; 1.21 fold enrichment (6-mer frequency, TF over GST control) with ELF1; 1.17 fold enrichment (6-mer frequency, TF over GST control) in the experiment with EHF. The binding signal was 1.16 fold enrichment (6-mer frequency, TF over GST control) with SPI1; 1.18 fold enrichment (6-mer frequency, TF over GST control) with SPIB; 1.1 fold enrichment (6-mer frequency, TF over GST control) in the experiment with ELK3.
On to TGCCAT, for which the binding signal with FLI1 is 1.11 fold enrichment (6-mer frequency, TF over GST control); with ELK1 it was 1.06 fold enrichment (6-mer frequency, TF over GST control); with GABPA, 1.26 fold enrichment (6-mer frequency, TF over GST control); with ERG, 1.21 fold enrichment (6-mer frequency, TF over GST control); with ELF1 it was 1.1 fold enrichment (6-mer frequency, TF over GST control); in the experiment with EHF, 1.21 fold enrichment (6-mer frequency, TF over GST control). Besides, the binding signal is 1.17 fold enrichment (6-mer frequency, TF over GST control) with SPI1; 1.16 fold enrichment (6-mer frequency, TF over GST control) in the experiment with SPIB; 1.12 fold enrichment (6-mer frequency, TF over GST control) in the experiment with ELK3.

Source of the values: article PMC7862700, “An all-to-all approach to the identification of sequence-specific readers for epigenetic DNA modifications on cytosine”.
